# Akt phos inh = HTS Assay for Inhibitors of Akt Phophorylation: Primary Screen; hit rate 0.32% among 360,000; Neuro2A IGF-stimulated pAkt S473 HTRF, 20 min; stronger effect = lower value; AID 651550, 2012; activity change, % for hits at 50 µM; in the data active = activity change below about -80%; inconclusive = mostly about -51% to -80%
#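 Neuro2A cells (4,500/well, DMEM with 0.5% FBS) were treated with compound at a single 50 µM final concentration, stimulated with 6 nM IGF for 20 min at 37 °C, and lysed. Phospho-Akt Ser473 was read by HTRF as 665/615 ratio ×10^4.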
# CCT chaperon mod = High-Throughput Screening for Modulators of Cytosolic Chaperonin Activity; purified chaperonin ATPase assay, HTRF ADP detection, 30 min; activity change, % (concentration not given with the values), hits read low; hit rate 0.3% among 360,000; AID 651819, 2012; in the data active = activity change below about -30%
#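 We incubate TRiC, 40 or 20 nM final, with library compounds at 76 uM and 10 uM ATP for 30 min at 37 °C. ADP formed is detected with Transcreener HTRF reagents after 30 min at room temperature.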
# Anesthetic bind = qHTS Assay for Identification of Novel General Anesthetics. apoferritin/1-aminoanthracene competitive binding, fluorescence. Potency, µM (doses to about 77.5 µM), hits mostly inhibitors. hit rate 0.074% among 350,000. AID 485281, 2010; note: nearly all actives have a fitted effect of over 20% in size
# Target sequence (P02791 2-175 limits assumed): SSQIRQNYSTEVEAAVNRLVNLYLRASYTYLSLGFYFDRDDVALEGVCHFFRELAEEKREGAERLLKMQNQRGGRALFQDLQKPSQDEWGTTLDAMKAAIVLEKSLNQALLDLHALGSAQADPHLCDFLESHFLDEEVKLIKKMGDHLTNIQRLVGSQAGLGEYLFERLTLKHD
#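 In PBS, apoferritin at 10 uM is loaded with 1-AMA from a 50% saturated solution. After 10 min of compound exposure at ambient temperature, reduced 535 nm fluorescence indicates probe displacement.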
# aSyn yeast inh = qHTS of alpha-syn Inhibitors; Potency, µM (doses to about 46.1 µM), usual class: activators; Yeast expressing alpha-synuclein, growth rescue, BacTiter-Glo, 24 h; hit rate 0.14% among 370,000; note: nearly all actives have a fitted effect of over 65% in size
#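 Screening used galactose-induced yeast with toxic alpha-synuclein levels, exposed to compound for 24 hr at 30 deg C. Cell growth, read with BacTiter-Glo luminescence, gave the measured signal.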
# Mito fusion act = qHTS Assay for Small Molecule Inhibitors of Mitochondrial Division or Activators of Mitochondrial Fusion; Potency, µM (highest dose often 46.1 µM), hits mostly activators; AID 485298, 2010; S. cerevisiae fusion-defective mutant growth rescue, CellTiterGlo 48 h; hit rate 0.23% among 320,000; note: nearly all actives have a fitted effect of over 45% in size
#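 S. cerevisiae fusion-defective temperature-sensitive mutants (e.g. fzo1-1, mgm1-5) grown 48 h at 37C in YPEG (ethanol/glycerol non-fermentable) medium with 23 nl compound per well; growth rescue read as CellTiterGlo luminescence.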
# TDP43 rescue = qHTS of TDP-43 Inhibitors. TDP-43 expressing yeast growth rescue, BacTiter-Glo, 24 h. Potency, µM (top dose mostly 46.1 µM), most hits filed as activators. hit rate 1.8% among 410,000. AID 652104, 2013; note: nearly all actives have a fitted effect of over 50% in size
#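 Yeast expressing TDP-43 (pregrown in raffinose, seeded at OD600=0.02 in galactose medium) exposed to compounds 24 hr at 30 deg C. Growth read by BacTiter-Glo luminescence; rescue of toxicity appears as increased signal.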
# A number is an active result; . = inactive; ? = inconclusive; / = no result shown; ! = not active in a repeat; [ ] = remark or other dose. Most compounds without a hit are left out; they make up all but 2.5% or so of the library. Unless noted, calls come from the whole dose curve; as a rule, active = well fitted curve in the direction sought with a large enough effect; inconclusive = small, poorly fitted or top-dose-only effect, or another doubt; inactive = no such curve, though single readings can be large; an effect the other way counts as inactive or inconclusive.
SMILES,Akt phos inh,CCT chaperon mod,Anesthetic bind,aSyn yeast inh,Mito fusion act,TDP43 rescue
O=C(Nc1nnc(-c2ccco2)o1)c1ccc(Cl)cc1,.,.,.,11µM,.,?
Cc1ccccc1C(=O)OCn1nnc2ccccc2c1=O,.,.,.,.,.,14µM
Cc1ccc(S(=O)(=O)NCC(=O)NCc2cc(=O)n(C)c(=O)n2C)cc1C,/,-79.5,.,.,.,.
CC12CCC=CC1C(c1ccoc1)N(Cc1ccccc1)C2=O (centres undefined),/,/,.,/,/,/
O=S(=O)(c1ccccc1)c1nc(NCc2ccccc2)sc1Cl,.,.,?,.,?,20µM
CCn1cc(C(=O)NCCc2ccc(OC)c(OC)c2)c(=O)c2cc(S(=O)(=O)N3CCc4ccccc4C3)ccc21,/,/,.,/,/,.
Cc1nc2cc(-c3ccc(Cl)cc3)nn2c(C)c1CCC(=O)NC(C)c1ccc2c(c1)OCCO2 (centres undefined),.,.,.,.,18µM,28µM
COc1ccc(-c2cc(-c3ccccc3)nc3ncnn23)cc1,.,.,.,.,.,14µM
COc1ccccc1C1NC(c2ccc3c(c2)OCO3)=CC(c2cc(Br)ccc2O)N1 (centres undefined),/,/,/,.,/,/
O=C(c1cc(O)c(O)c([N+](=O)[O-])c1)c1ccccc1F,.,.,/,.,18µM!,.
Cc1ccccc1CS(=O)(=O)c1ncc(Cl)c(C(=O)Nc2ccc(F)cc2)n1,/,.,.,.,.,11µM
COc1ccc(CCNC(=O)c2cc(-c3ccc(C)c(C)c3)nc3ccccc23)cc1OC,/,/,?,/,/,.
COc1ccccc1OCCSc1nc2ccccc2n1CCC(=O)O,.,.,.,.,.,.
Cc1ccc(Cn2cc(C(=O)c3ccc(C)cc3)c(=O)c3ccc(C)nc32)cc1,/,/,?,/,/,.
C=CCn1c(SCCC(=O)O)nnc1-c1cccs1,.,.,.,.,.,.
Nc1cc(N2CCOCC2)c(Cl)cc1[N+](=O)[O-],.,.,.,.,.,20µM
CC(NC(=O)Cn1nc(C(=O)O)c2ccccc2c1=O)c1ccccc1 (centres undefined),.,.,.,.,.,.
CC(=O)N1CCN(c2nc3c(F)cc(F)cc3s2)CC1,/,/,.,/,/,.
COC(=O)c1sccc1-c1ccc(C(=O)Nc2ccccc2)o1,-128%,.,?,.,.,13µM
CCCC[C@H](NC(=O)[C@H](CC(C)C)NC(=O)CNC(=O)[C@@H](NC(=O)[C@H](Cc1ccccc1)NC(=O)[C@H](CO)NC(=O)[C@@H](N)CC(=O)O)C(C)C)C(N)=O,/,/,.,/,/,/
Oc1ccc(Br)cc1-c1cc(-c2ccco2)[nH]n1,.,.,?,.,.,12.6µM
COc1cc(OC)cc(C(=O)N(Cc2ccco2)Cc2cccs2)c1,/,/,/,.,/,/
CCOC(=O)NC(=S)Nc1cccc(NC(=S)NC(=O)OCC)c1,.,.,.,.,.,.
Cc1ccc(Cl)cc1N1CCN(S(=O)(=O)c2ccc3c(c2)CC(=O)N3C)CC1,.,-54,.,.,.,?
CC(C)(C)[C@@H]1CCC(=O)N(CC[C@H](Sc2ccccc2)c2ccccc2)CC1,.,.,.,.,.,.
SMILES,Akt phos inh,CCT chaperon mod,Anesthetic bind,aSyn yeast inh,Mito fusion act,TDP43 rescue
Clc1ccccc1-c1nc(-c2cccnc2)no1,.,.,?,.,.,?
CN1C(=O)c2ccccc2Sc2ccc(NC(=O)c3ccccc3F)cc21,/,/,.,/,/,18µM
CCN1CCc2c(sc(NC(=S)NC(=O)c3cccc(F)c3)c2C(N)=O)C1,/,/,/,.,/,/
O=C(COc1ccccc1)NNC(=O)c1ccc(Cl)cc1,.,.,/,.[1.84 µM],.,.
O=C(Cn1cnc2onc(-c3ccc(F)cc3)c2c1=O)N1CCN(c2ccc(F)cc2)CC1,/,/,.,?,/,35.5µM
Cc1cccc(Nc2nn3c(=O)c4ccccc4nc3s2)c1,-101.6%,.,.,.,.,.
O=C(Nc1ccc(F)c(Cl)c1)N1CCC(CN2CCc3ccccc3C2)CC1,/,/,.,/,/,.
CN(c1ccccc1C(=O)Nc1cccc([N+](=O)[O-])c1)S(=O)(=O)c1ccccc1,.,.,.,.,.,22µM
Cc1ccc(CSc2nnc(-c3ccc(NC(=O)CCc4ccccc4)cc3)n2C)cc1,/,/,/,.,/,/
Cc1ccc(Cl)cc1N(C)C(=O)c1sc2nc3n(c(=O)c2c1C)CCCC3,/,/,.,/,/,20µM
Cc1cccc(NC(=O)/C(=C\c2ccco2)NC(=O)c2cccs2)c1,-110%,.,.,.,.,.
Cc1nc2c(O)c3c(c(O)c2nc1C)C1C=CC3CC1,.,.,/,.,/,13µM
COc1ccc(Nc2ncnc3c2nc2n3CCCCC2)cc1,/,/,.,/,/,?
CC(CCc1ccccc1)NC(=O)/C=C/c1ccccc1 (centres undefined),.,.,.,.,.,.
Cc1ccc(O)c(C(=O)CC(=O)c2cccc(F)c2)c1,.,.,.,15.8µM,.,.
N#Cc1nc(-c2ccc(OCc3ccc(Cl)cc3)cc2)oc1NCc1cccnc1,.,.,?,.,.,.

# Compound activity (PubChem BioAssay)
